Most compounds without a hit are left out; they make up all but 1.7% or so of the library.
15-hLO inh = blocks human 15-lipoxygenase activity; purified 15hLO-1, xylenol orange hydroperoxide absorbance; Potency, µM (top dose mostly 57.1 µM), without a hit: top-dose activity change, negative = inhibition, most hits filed as inhibitors; 74,000 compounds, 1.4% hits; AID 887; further: on the % scale 0 is the no-effect control and ±100 the full control effect; nearly all actives have a fitted effect of over 55% in size
Target sequence (P16050 whole entry, looked up): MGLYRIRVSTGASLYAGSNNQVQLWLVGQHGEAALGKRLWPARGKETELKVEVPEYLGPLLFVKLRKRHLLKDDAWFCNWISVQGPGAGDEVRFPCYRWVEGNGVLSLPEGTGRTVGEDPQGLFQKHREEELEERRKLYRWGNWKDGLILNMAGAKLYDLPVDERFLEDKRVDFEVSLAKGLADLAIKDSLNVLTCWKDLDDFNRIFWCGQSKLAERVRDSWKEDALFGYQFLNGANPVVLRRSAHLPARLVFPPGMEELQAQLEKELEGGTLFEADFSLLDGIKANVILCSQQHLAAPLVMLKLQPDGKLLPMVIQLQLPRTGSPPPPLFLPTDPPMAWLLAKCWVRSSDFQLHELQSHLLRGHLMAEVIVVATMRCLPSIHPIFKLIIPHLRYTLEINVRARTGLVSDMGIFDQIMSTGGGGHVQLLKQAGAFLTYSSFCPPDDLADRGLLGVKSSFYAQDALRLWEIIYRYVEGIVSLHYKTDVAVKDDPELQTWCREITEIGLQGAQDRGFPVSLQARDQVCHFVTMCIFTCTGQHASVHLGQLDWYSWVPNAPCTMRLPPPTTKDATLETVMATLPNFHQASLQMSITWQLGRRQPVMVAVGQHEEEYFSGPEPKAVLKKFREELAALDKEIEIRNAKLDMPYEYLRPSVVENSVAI
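Readout: Fe(III)-xylenol orange absorbance, 573-to-405 nm ratio as reaction progress. Enzyme 40 nM purified human 15hLO-1, substrate 50 uM arachidonic acid, 6 min RT after 15 min compound preincubation; Hepes pH 7.5 buffer with Triton X-100.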
ERK AVP inh = blocks ERK signaling stimulated by vasopressin. HEK293-V1b, vasopressin-stimulated pERK AlphaScreen. Potency, µM (series often up to 57.5 µM), inactives show at the highest dose activity, negative = inhibition, actives largely listed as inhibitors. 72,000 compounds, 0.99% hits; further: on the % scale 0 is the no-effect control and ±100 the full control effect; nearly all actives have a fitted effect of over 55% in size
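HEK293 cells stably expressing V1b receptor, preincubated 30 min at 37 °C with compound, then stimulated 5 min with 25 nM vasopressin. Phospho-ERK by AlphaScreen SureFire after 5 h RT; normalized to DMSO and vasopressin; AC50 by Hill fit.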
ALOX15B inhib = 15-hLO-2 (ALOX15B) enzyme inhibition; O15296; purified 15hLO-2, xylenol orange hydroperoxide absorbance; Potency, µM (top dose mostly 57.1 µM), without a hit: at the top dose activity change, negative = inhibition, hits mostly inhibitors; 110,000 compounds, 0.56% hits; further: on the % scale 0 is the no-effect control and ±100 the full control effect; nearly all actives have a fitted effect of over 60% in size
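Screening format was qHTS against 50 nM purified 15hLO-2 in Hepes pH 7.5 with detergent. Activity follows hydroperoxide formation from 45 uM arachidonic acid, measured as 573:405 nm absorbance ratio of the ferric-xylenol orange complex.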
Caspase-7 inhib = blocks human caspase-7 allosterically or competitively. 75,000 compounds, 0.02% hits. recombinant caspase-7, Ac-DEVD-AFC fluorescence rate. AID 889. Potency, µM (top dose mostly 57.5 µM), without a hit: at the top dose activity change, negative = inhibition, hits mostly inhibitors; active means well fitted inhibition curve with a large enough effect in the main read-out, with a control signal flat, not every such curve was filed as active; inconclusive means small, poorly fitted or top-dose-only effect, or a change in a side signal; further: % of control where 0% means no effect
Caspase-1 inhib = caspase-1 (human) inhibition, allosteric or competitive | Caspase-1 enzyme, Ac-WEHD-AFC fluorogenic rate | Potency, µM (titrated, usually from 57.5 µM), inactives show at the top dose activity change, negative = inhibition, hits mostly inhibitors | 75,000 compounds, 0.03% hits;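 further: plate controls were vehicle for no effect and no substrate for full effect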
* = called active by the depositor; ? = inconclusive; · = no result shown; ! = repeats disagree; [ ] = another dose, or the depositor's remark. Unless noted, the call rests on the fitted dose curve; in most records, active means well fitted curve in the direction sought with a large enough effect; inconclusive means small, poorly fitted or top-dose-only effect, or another doubt; inactive means no such curve, though single readings can be large; an effect the other way counts as inactive or inconclusive. Potency means the concentration at half of the fitted maximal effect.

SMILES	15-hLO inh	ERK AVP inh	ALOX15B inhib	Caspase-7 inhib	Caspase-1 inhib
CC[n+]1c(/C=C2\C=C(C)CC(C)(C)C2)sc2ccccc21	·	·	25.1µM*	·	·
O=C1C(Cl)=C(NC2CCc3ccccc32)C(=O)c2ncccc21 (stereo unspecified)	-17.2%	?	?	?	1.58µM*
O=C1Nc2cccnc2Sc2ccccc21	15.8µM*	6.5%	-24.9%	-0.7%	1.4%
Cc1c(C(=O)NCCC2=CCCCC2)oc2ccc(S(=O)(=O)N3CCOCC3)cc12	15.8µM*	?	-7.3%	-2.6%	-2.6%
COc1ccccc1N1CCN(C(=O)c2ccc3nc(-c4ccco4)c(-c4ccco4)nc3c2)CC1	20µM*	15.8µM*	·	?	·
O=C(CSc1n[nH]c(-c2ccccc2)n1)c1ccc(O)c(O)c1	5.01µM*	-6.5%	?	0.8%	-0.8%
N#CCCn1c(=O)c(-c2ccc(Cl)cc2)nc2cnc(Oc3ccccc3)nc21	3.4%	-2.7%	-3.5%	-24.3%	?
Clc1ccc2[nH]c3c(NCC4CCCO4)ncnc3c2c1 (stereo unspecified)	?	25.1µM*	26.2%	-3.1%	-2.7%
Cc1cc(C)c2c(c1)-c1c(ssc1=S)C(C)(C)N2C(=O)CSc1nncn1C	?	-20.4%	?	0.9%	-3.6%
COc1ccccc1N1CCN(S(=O)(=O)c2ccccc2)CC1	3.3%	-1.5%	2.4%	-0.4%	0.3%
Cc1cc(N2CCN(S(=O)(=O)c3ccccc3)CC2)c2ccccc2n1	9.8%[11.4 µM]	31.6µM*	18.5%	-4.5%	-1.8%
COc1ccc(-c2nnc3n2N=C(C)CS3)cc1	·	·	-4.3%	·	·
c1cncc(-c2ccc3ncnc(NCCN4CCOCC4)c3c2)c1	19.1%	-26.2%	3.8%	0.3%	-0.4%
N#C/C(=C/c1ccc(N2CCCCC2)o1)c1cccc(F)c1	·	·	10µM*	·	·
COc1ccccc1CNc1ncncc1-c1ccccc1C	?	-1.4%	6.6%	-0.1%	1.0%
CC1(C)CC(=O)C(C(C#Cc2ccccc2)C2=C(O)CC(C)(C)CC2=O)=C(O)C1	·	·	-18.8%	·	·
CNC/C(Cl)=N/S(=O)(=O)c1ccc(C)cc1	5.9%[11.4 µM]	5.6%[11.5 µM]	-7.6%[11.4 µM]	0.2%[11.5 µM]	1.1%[11.5 µM]
Nc1nc(CN2CCN(c3ccccn3)CC2)nc(Nc2ccc(Cl)cc2)n1	3.5%	31.6µM*	20.6%	-1.7%	-3.0%
COc1ccc([C@@H]2[C@H]3CN(C(C)=O)CC=C3C(C#N)=C(N)C2(C#N)C#N)c2ccccc12	12.6µM*	-33.3%	-8.2%	-13.9%	-17.8%
COc1cccc(-c2nc(NC3CC3)c3ccccc3n2)c1	25.1µM*	12.6µM*	27.0%	-9.2%	-6.1%
N#Cc1cccc(-c2cc(NCc3cccs3)ncn2)c1	?	12.6µM*	7.6%	0.9%	0.2%
COc1cc2ccc(=O)oc2c(O)c1O	12.6µM*!	?	-8.5%	?	·
CCN(CC)CCCNC(=O)c1ccc(Cc2nc3ccccc3[nH]2)cc1	3.4%	·	·	-1.3%	-0.9%
COCCn1c(=O)cnc2cnc(Nc3cccc(OC)c3)nc21	-8.4%	-6.1%	-11.7%	-7.5%	-5.8%
CC(C)c1ccc(C(=O)Nc2ccc(N3CCOCC3)cc2)cc1	7.0%	-15.3%	·	-1.3%	1.9%
SMILES	15-hLO inh	ERK AVP inh	ALOX15B inhib	Caspase-7 inhib	Caspase-1 inhib
CCSc1nnc(NC(=O)CSc2nnc(Cc3cccn3C)n2CCc2ccccc2)s1	-14.2%	3.4%	?	-4.0%	-3.9%
CCC1=NNc2cccc3c(OC)ccc1c23	·	·	5.01µM*	·	·
Cc1ccccc1-n1c(C)cc(/C=N/NC(=O)c2ccncc2)c1C	·	·	0.0%	·	·
O=C(Nc1ccccc1)N1CCC2(CC1)CCN(S(=O)(=O)c1ccccc1)CC2	3.2%	1.1%	4.2%	0.2%	1.0%
c1ccc(Nc2ncnc3ccc(-c4cccnc4)cc23)cc1	-3.4%	4.8%	5.6%	-1.2%	-1.8%
O=Nc1c(-c2c(O)[nH]c3cc(Br)ccc23)[nH]c2ccccc12	-25.0%	10µM*	-6.0%	-2.2%	-5.5%
CC(=O)OC[C@@H]1O[C@H](CCO/N=C\[C@@H](C)[C@H](OCc2ccccc2)C(C)C)C=C[C@@H]1OC(C)=O	10.0%[11.4 µM]	27.4%[11.5 µM]	·	-7.0%[11.5 µM]	0.3%[11.5 µM]
CC(=O)Nc1ccc(C2C(C)CCC3C(=O)N4C(CCC(C)[C@@H]4c4ccc(NC(C)=O)cc4)C(=O)N32)cc1 (stereo partly specified)	-5.8%[11.4 µM]	25.1%[11.5 µM]	·	1.4%[11.5 µM]	-2.6%[11.5 µM]
O=C1Nc2ccccc2Nc2ncccc21	·	·	2.6%	·	·
Cc1nc2ncnn2c(N2CCN(C(c3ccccc3)c3ccccc3)CC2)c1C	?	25.1µM*	1.3%	·	-5.8%
CN1CCc2c(sc3c2C(=O)NC(/C=C/c2ccco2)N3)C1 (stereo unspecified)	?	15.8µM*	·	?	·
C=C[C@@]1(C)CC(=O)[C@@]2(O)[C@@]3(C)[C@@H](O)CCC(C)(C)[C@@H]3[C@H](OC(=O)CCN(C)C)[C@H](OC(C)=O)[C@@]2(C)O1	-5.1%[25.6 µM]	1µM*	13.7%	0.4%	0.1%
CC1Cc2ccccc2N1C(=O)c1cnsn1 (stereo unspecified)	3.98µM*	36.9%	-6.9%	0.9%	2.3%
COc1cc2c(cc1OC)C(CCN)=NCC2	10.9%[11.4 µM]	-4.9%[11.5 µM]	11.1%[11.4 µM]	-10.4%[11.5 µM]	-4.8%[11.5 µM]
COC(=O)c1ccc2c(c1)SC1=C(CCCC1=O)N2	15.8µM*	?	?	-1.4%	-0.3%
O=C(NCc1ccccc1)c1cc2ccccc2o1	·	·	-9.8%	·	·
CSC(N)=NCCC[C@@H](N)C(=O)O	10.0%	3.6%	-3.2%	2.1%	2.9%
COc1cccc(N2CCN(Cc3nc(N)nc(Nc4ccccc4)n3)CC2)c1	26.1%	-23.5%	26.0%[2.29 µM]	-1.4%	0.5%
CCOC(=O)C1CCN(C(=O)Nc2ccc3nc(-c4ccco4)c(-c4ccco4)nc3c2)CC1	5.01µM*	25.1µM*	-23.2%[11.4 µM]	?	·
COC(=O)NC(CC(C)=O)c1ccc2c(c1)OCO2 (stereo unspecified)	1.8%[11.4 µM]	20.9%[11.5 µM]	·	-1.5%[11.5 µM]	-2.9%[11.5 µM]
CCOc1ccccc1C(=O)Nc1cc(Cl)ccc1O	10µM*	10µM*	-9.2%[11.4 µM]	-4.9%	-4.2%
